Experiment in all cases: NCI-60 one-dose screen, 48 h (100 = growth as untreated, 0 = no growth, -100 = all killed)
What all share (details): 10 µM unless noted

The test system of experiment [1] is T-47D breast.
In experiment [2] the test system is BT-549 breast.
Experiment [3] has as its system MDA-MB-435 melanoma.
Experiment [4] deals with SW-620 colon.
For experiment [5], the system named is HCT-116 colon.
Experiment [6] concerns HCC-2998 colon.
Experiment [7] concerns KM12 colon.
Experiment [8] concerns MCF7 breast.

This is part of a sample that, as a whole, favours compounds with a hit. Of some 83,000 tested, about 20% had one in any assay.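 A percent growth of 40 corresponds to 60% growth inhibition; 0 means no net growth; -100 means all cells died. Active threshold: below 10.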 Activity calls are given as the source filed them.

Consider `Cc1cc(N2CCCCC2)cc(C)c1-c1csc(NC(=O)c2ccncc2)n1`, for which the growth was 34.3% (inactive) in experiment [1]; 57.6% (inactive) in experiment [2]; 37.1% (inactive) in experiment [3]; 69.9% (inactive) in experiment [4]; 20.7% (inactive) in experiment [5]; 97.4% (inactive) in experiment [6].

As to `CCCc1c(OC(=O)c2ccccc2)nc2[nH]c(=O)sc2c1C`, the growth was 89.7% (inactive) in experiment [1]; 95.1% (inactive) in experiment [2]; 103% (inactive) in experiment [3]; 95.3% (inactive) in experiment [4]; 98% (inactive) in experiment [5]; 93.5% (inactive) in experiment [6]. The growth in experiment [7] was 101% (inactive).

`COC(=O)c1c(C)nc(C)c2c1C(=O)C(Br)=C(NCc1ccccc1)C2=O`: the growth in experiment [1] is 13.7% (inactive); in experiment [2], 50.9% (inactive); in experiment [3], -76.5% (active); in experiment [4] it was 16.7% (inactive); in experiment [5], 1.86% (active); in experiment [6], 21.8% (inactive). Moreover, the growth in experiment [7] was 37.1% (inactive).

Consider `CCOC(=O)C(=O)C(C(=O)OCC)c1ccccc1` (stereo not given), for which the growth in experiment [1] was 100% (inactive); in experiment [2], 97.3% (inactive); in experiment [3], 101% (inactive); in experiment [4], 103% (inactive); in experiment [5], 96.2% (inactive); in experiment [6], 114% (inactive). Further, the growth in experiment [7] is 107% (inactive).

For the compound `COCCn1cc(-c2nc(-c3cc4cccnc4[nH]3)cs2)c2cc(OC)ccc21`, the growth in experiment [1] was -12.4% (active); in experiment [2] it was 1.78% (active); in experiment [3] it was 52.4% (inactive); in experiment [4], 48.4% (inactive); in experiment [5] it was 30.3% (inactive); in experiment [6] it was 57.6% (inactive). Moreover, the growth in experiment [7] is 1.17% (active).

In the case of `COC1=CC(c2ccc[nH]2)=N/C1=C\c1[nH]c(C)c(C)c1CCC(=O)OCc1ccccc1`, the growth in experiment [1] is 2.57% (active); in experiment [2], -28.7% (active); in experiment [3], -39% (active); in experiment [4], -14.8% (active); in experiment [5] it was -76% (active); in experiment [6], 6.09% (active). For the same compound, the growth in experiment [7] is -20.9% (active).

With `Cc1c(O)cc(-c2cnc(Nc3ccccc3)s2)c(O)c1C`, the growth in experiment [1] was 68.6% (inactive); in experiment [2], 91.8% (inactive); in experiment [3], 101% (inactive); in experiment [4], 104% (inactive); in experiment [5], 97.8% (inactive); in experiment [6], 118% (inactive). The growth in experiment [7] was 95.9% (inactive).

Regarding `COC1=CC(c2ccc[nH]2)=N/C1=C\c1[nH]c(C)c(CC(=O)NCc2ccccc2)c1C`, the growth in experiment [1] was 15.1% (inactive); in experiment [2] it was 40.2% (inactive); in experiment [3] it was 15.9% (inactive); in experiment [4], 20.6% (inactive); in experiment [5], 2.09% (active); in experiment [6], 13.9% (inactive). For the same compound, the growth in experiment [7] was -46.1% (active).

For `CCN(CC)CCn1c2ccc(OC)cc2c2sc3cc(OC)ccc3c(=O)c21`, the growth in experiment [1] was 48.5% (inactive); in experiment [2] it was 61.7% (inactive); in experiment [3] it was 35.7% (inactive); in experiment [4], 8.87% (active); in experiment [8] it was 4.61% (active); in experiment [5], 4.6% (active). For the same compound, the values for the growth in experiment [6] and in experiment [7] were 35.7% (inactive) and 22.4% (inactive), respectively.

For the compound `C#COc1cccc(Nc2c(C#N)cnc3ncc(NC(=O)CCl)cc23)c1`, the growth in experiment [1] was 4.8% [6.25 µM] (active); in experiment [2], 40.3% [6.25 µM] (inactive); in experiment [3], 41.4% [6.25 µM] (inactive); in experiment [4], 9.61% [6.25 µM] (active); in experiment [5] it was -3.66% [6.25 µM] (active); in experiment [6] it was 31.7% [6.25 µM] (inactive). Also, in experiment [7], the growth was 31.4% [6.25 µM] (inactive).

Turning to `CCCCCCCCCCC(CN(CC)CC)C(O)c1ccccc1` (stereo not given), the growth was 3.27% (active) in experiment [1]; 61.7% (inactive) in experiment [2]; -25.1% (active) in experiment [3]; 32.1% (inactive) in experiment [4]; 20.7% (inactive) in experiment [5]; -19.4% (active) in experiment [6]. In addition, in experiment [7], the growth was 8.29% (active).

With `CCOC(=O)C1=C(c2ccccc2)N=C2SC=C(c3ccc(Cl)cc3)N2C1c1ccc(Cl)cc1` (stereo not given), the growth in experiment [1] was 52.4% (inactive); in experiment [2], 87.5% (inactive); in experiment [3], 93.2% (inactive); in experiment [4], 81.8% (inactive); in experiment [5] it was 63% (inactive); in experiment [6], 86.2% (inactive). The growth in experiment [7] is 72.5% (inactive).

On to `CCn1cc(C(=O)O)c(=O)c2cc(F)c(N3CCN(CC(=O)Nc4ccc(S(=O)(=O)Nc5nccc(C)n5)cc4)C(C)C3)c(F)c21` (stereo not given), for which the growth in experiment [1] was 98.9% (inactive); in experiment [2] it was 132% (inactive); in experiment [3], 103% (inactive); in experiment [4], 96.6% (inactive); in experiment [5] it was 104% (inactive); in experiment [6], 115% (inactive). The growth in experiment [7] is 100% (inactive).

Turning to `O=C(NNC(=O)c1ccc(NC(=O)c2ccccn2)cc1)Nc1ccc([N+](=O)[O-])cc1`, the growth was 99.2% (inactive) in experiment [1]; 94.6% (inactive) in experiment [2]; 106% (inactive) in experiment [3]; 104% (inactive) in experiment [4]; 101% (inactive) in experiment [5]; 109% (inactive) in experiment [6]. Besides, the growth in experiment [7] was 108% (inactive).

Take `CC(C)(C)[Si](C)(C)OC1[C@@H](CNC(=O)NC(=O)NC(N)=O)O[C@@H](n2cnc3c(NC(=O)Nc4ccccc4)ncnc32)[C@H]1O[Si](C)(C)C(C)(C)C` (stereo not given in full): the growth in experiment [1] was 82.8% (inactive); in experiment [2] it was 95.4% (inactive); in experiment [3] it was 68.9% (inactive); in experiment [4], 55.9% (inactive); in experiment [5], 20.5% (inactive); in experiment [6] it was 85.8% (inactive). The growth in experiment [7] is 61.5% (inactive).

As for `COc1ccc(C(=O)c2cc3c(N)c(C(=O)Nc4ccc(C)cc4)sc3nc2C)cc1`, the growth in experiment [1] was 46.6% (inactive); in experiment [2] it was 46.5% (inactive); in experiment [3] it was -42.9% (active); in experiment [4] it was 28.3% (inactive); in experiment [5], 16.2% (inactive); in experiment [6] it was 13.9% (inactive). In addition, the growth in experiment [7] was 15.5% (inactive).

Consider `CC(C)(Sc1cc(C(C)(C)C)c(O)c(C(C)(C)C)c1)Sc1cc(C(C)(C)C)c(OC(=O)CCCC(=O)O)c(C(C)(C)C)c1`, for which the growth in experiment [1] was 36.6% (inactive); in experiment [2], 64.9% (inactive); in experiment [3], 60.4% (inactive); in experiment [4], 43.7% (inactive); in experiment [5], 26.5% (inactive); in experiment [6], 50.4% (inactive). Further, in experiment [7], the growth was 36.7% (inactive).

As for `COc1cc2c(cc1OC)C(C)N(S(N)(=O)=O)CC2` (stereo not given), the growth in experiment [1] was 93.1% (inactive); in experiment [2], 91.8% (inactive); in experiment [3], 110% (inactive); in experiment [4], 107% (inactive); in experiment [5], 89.4% (inactive); in experiment [6], 98.1% (inactive). Also, the growth in experiment [7] is 112% (inactive).

As to `COCCNC(=O)Nc1ccc2nc(-c3cccs3)c(-c3cccs3)nc2c1`, the growth is 58.1% (inactive) in experiment [1]; 94.4% (inactive) in experiment [2]; 94.1% (inactive) in experiment [3]; 89.2% (inactive) in experiment [4]; 92.7% (inactive) in experiment [5]; 101% (inactive) in experiment [6]. Also, the growth in experiment [7] was 95.2% (inactive).

With `Cc1ccc(CNc2ccc3nc(CCC4CCCCC4)[nH]c3c2)cc1`, the growth in experiment [1] was 3.58% (active); in experiment [2] it was 88% (inactive); in experiment [3], 55.6% (inactive); in experiment [4], 32.3% (inactive); in experiment [5], 16.3% (inactive); in experiment [6], -25.2% (active). In experiment [7], the growth was 39.3% (inactive).

With `CCCCNC(=O)Oc1ccc(/C(=C(/C)Cc2ccc(OC)cc2)c2ccc(OCCN3CCCC3)cc2)cc1`, the growth in experiment [1] was 32.4% (inactive); in experiment [2], 73.8% (inactive); in experiment [3], 55.8% (inactive); in experiment [4], 72.7% (inactive); in experiment [8], 17.7% (inactive); in experiment [5] it was 39.3% (inactive). The growth in experiment [6] was 64.7% (inactive); in experiment [7], 55.3% (inactive).

With `CN(C)CC1CCC(CN(C)C)C1=O` (stereo not given), the growth in experiment [1] was 106% (inactive); in experiment [2], 110% (inactive); in experiment [3], 121% (inactive); in experiment [4], 86.9% (inactive); in experiment [5] it was 93.9% (inactive); in experiment [6], 114% (inactive). The growth in experiment [7] is 115% (inactive).

Turning to `Cn1cc(-c2nonc2-c2cn(C)c3ccccc23)c2ccccc21`, the growth in experiment [1] was 33.4% (inactive); in experiment [2] it was 31.1% (inactive); in experiment [3], -34.3% (active); in experiment [4], 24.5% (inactive); in experiment [5] it was 11.6% (inactive); in experiment [6], 51.2% (inactive). For the same compound, in experiment [7], the growth was 27.4% (inactive).

As to `CS(=O)(=O)c1ccc(-c2cnn3ccc(-c4cccc(S(=O)(=O)C5CC5)c4)nc23)cc1`, the growth is -6.07% (active) in experiment [1]; 53.4% (inactive) in experiment [2]; 59.1% (inactive) in experiment [3]; 74.2% (inactive) in experiment [4]; 55.5% (inactive) in experiment [5]; 75.4% (inactive) in experiment [6]. Also, the growth in experiment [7] was 62% (inactive).

As to `O=C1NC2(Nc3ccccc31)C(=O)Nc1c(Cl)cc(Cl)cc12` (stereo not given), the growth in experiment [1] is 87.9% (inactive); in experiment [2], 99.3% (inactive); in experiment [3], 103% (inactive); in experiment [8], 88.9% (inactive); in experiment [5] it was 98.6% (inactive); in experiment [6] it was 104% (inactive). In experiment [7], the growth was 100% (inactive).

As for `COc1ccc(CNc2c3ccccc3nc3ccccc23)cc1`, the growth in experiment [1] is 44.9% (inactive); in experiment [2], 80.1% (inactive); in experiment [3], 40.2% (inactive); in experiment [8] it was 12.6% (inactive); in experiment [5] it was 9.53% (active); in experiment [6] it was 38.6% (inactive). Further, the growth in experiment [7] is 33.2% (inactive).

Take `CCCCNCCCCCNc1cc(OC)cc2cccnc12`: the growth in experiment [1] is 79.4% (inactive); in experiment [2], 91% (inactive); in experiment [3], 102% (inactive); in experiment [8], 84.6% (inactive); in experiment [5], 85.9% (inactive); in experiment [6], 95.4% (inactive). Further, the growth in experiment [7] was 114% (inactive).
